This excerpt belongs to a sample that is enriched for hits.
Pf Dd2 inh: Plasmodium falciparum Dd2 growth inhibition. P. falciparum Dd2 growth, SYBR Green, 72 h. AID 1347417. actives 4.3% (n = 120,000). Potency, µM (top dose mostly 28.9 µM), for inactives: top-dose activity, negative = inhibition, most hits filed as inhibitors; active = well fitted inhibition curve with a large enough effect;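 note: plate controls were DMSO vehicle for no effect and reference drug for full effect; nearly all actives have a fitted effect of over 65% in size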
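Infected erythrocytes (Dd2, 0.3% parasitemia, 2.5% hematocrit final) are added to compound in RPMI-1640/Albumax II medium, grown 72 h at 37C in low oxygen, then lysed with saponin/Triton-X containing SYBR Green and read by fluorescence.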
Starred values were filed as active, the others as inactive; i = inactive; [ ] = remark or other dose. Potency is the fitted concentration of half-maximal effect.

SMILES	Pf Dd2 inh
COc1ccc(CCC(=O)N2CCC[C@H]2c2nc(-c3ccc(OC)c(OC)c3)no2)cc1	i
O=C(NC1CCCCC1)C1CN(C(=O)COc2ccc(F)cc2)CC12CCOCC2 (configuration not stated)	-8%
Cc1cn2cc(C(=O)N(C)CCC(O)c3ccccc3)ccc2n1 (configuration not stated)	2%
CCOC(=O)c1ccc(OCC2c3cc(OC)c(OC)cc3CCN2C(=O)Cc2ccc(F)cc2)cc1 (configuration not stated)	10µM*
COc1ccc(CN2C[C@H]3CN(Cc4ccc(C)cc4)CCN3C2=O)cc1	i
CCc1ccc2nc(N(Cc3cccnc3)C(=O)c3ccc(C#N)cc3)sc2c1	8.9µM*
c1ccc(C(CNc2nccc(-c3ccncc3)n2)N2CCOCC2)nc1 (configuration not stated)	2%
COc1cccc(-c2ccc(NC(=O)C3CCCN(Cc4cc(C(C)C)n[nH]4)C3)cc2)c1 (configuration not stated)	11µM*
O=C(NC[C@H]1O[C@@H](CO)[C@@H](O)[C@H]1N1CCN(c2ccc(F)cc2)CC1)c1ccccc1	-2%
Cc1nc([C@@H]2CN(S(=O)(=O)C(C)C)C[C@H]2C(N)=O)n[nH]1	15%
O=c1c2c(CO)c(-c3ccc(F)cc3)nn2ccn1Cc1ccc(Br)cc1	8.9µM*
c1ccc(CN2Cc3[nH]cnc3C[C@H]2c2nc(-c3ccccc3)no2)cc1	13µM*
COCC(=O)N1C[C@@H]2CCCN3CCC[C@@H]([C@H]23)[C@H]1CCCC(=O)NCC1CC1	14%
CCCc1noc(-c2cccn3c(CNC(=O)c4ccco4)nnc23)n1	-12%
CN(C)c1ccc(-c2nc3ccc(Cl)cn3c2Nc2ccc3c(c2)OCCO3)cc1	i
CCCCN(Cc1ccc(S(=O)(=O)NC)cc1)Cc1ccco1	-9%
Cc1ccc(CN2CCc3nc(N4CCOCC4)[nH]c(=O)c3CC2)cc1C	i[5.79 µM]
COCCc1noc(C2CCCN(C(=O)Cn3ncc4ccccc4c3=O)C2)n1 (configuration not stated)	-7%
COc1cccc(N2C(=O)NC(=NC3CCCCC3)C23CCN(C(=O)c2ccccc2F)C3)c1 (configuration not stated)	-15%
O=C(NCc1ccc(F)cc1)c1cc(C2CC2)nc2onc(C3CCCNC3)c12 (configuration not stated)	8.9µM*
C=CCn1c(-c2ccc(F)cc2)cn2cc(C(=O)N[C@@H](C)CO)nc2c1=O	-17%
COc1ccc(-c2noc([C@@H]3Cc4nc[nH]c4CN3Cc3cccs3)n2)cc1	i
CCCNC(=O)N1CC(Oc2ccccc2-c2nc(CCOC)no2)C1	-16%
COc1cccc(CN2CCC3(C2)C(=O)N(C)C(=O)N3C)c1 (configuration not stated)	20%
CC1=C[C@@H](CNS(=O)(=O)c2ccc(C)cc2)[C@H](C(C)C)C[C@H]1CC(=O)N(C)Cc1cccnc1	13µM*
SMILES	Pf Dd2 inh
CC(C)c1ccc(Nc2c(-c3ccccc3O)nc3cnccn23)cc1	3.5µM*
CN(C)C1CCN(c2nccc(C3(c4ccccc4Cl)CCNCC3)n2)C1 (configuration not stated)	-25%
CCCn1c2ccccc2c2cnn(CC(=O)NC(C)CC)c(=O)c21 (configuration not stated)	5%
CS(=O)(=O)N1CCC(C2CCN(C(=O)CN3CCOCC3)C2)CC1 (configuration not stated)	-9%
COc1ccc(C(=O)N2[C@@H]3CC[C@H]2CC(NC(=O)c2cnc(C)cn2)C3)cc1F (some centres not stated)	i
COc1cc(CNCc2c(C(=O)O)c(C)n(Cc3cccc(Cl)c3)c2C)cc(OC)c1OC	0%
CCOC(=O)c1cnc2ccc(Br)cc2c1NCCN1CCOCC1	i
O=C(Nc1ccc(F)cc1)c1ccc(-n2cnnc2)cc1	26%
COc1cccc(C(=O)N2CCC(N3C[C@H](O)C[C@H]3C(=O)N3CCc4ccccc4C3)CC2)c1	1.4µM*
COc1ccc(-c2[nH]c3ccccc3c2SCCNC(=O)c2ccc(S(=O)(=O)N(C)C)cc2)cc1	7.9µM*
O=C(Cc1cccc(C(F)(F)F)c1)N1CCCc2ncc(C(=O)N3CCCC[C@@H]3Cc3ccccc3)cc21	11µM*
O=C(CC1NC(=O)NC1=O)NCc1cccnc1Oc1ccccc1F (configuration not stated)	17%
COc1cccc([C@@H]2CN(C(=O)CCCC(=O)O)C[C@H]2C(=O)O)c1	20%
O=C1CC(c2ccccc2)N(C(=O)CNS(=O)(=O)c2cccnc2)CCCCCN1 (configuration not stated)	6%
CC1=C[C@@H](CN2CCC(CO)CC2)[C@H](C(C)C)C[C@H]1Cc1nnc(-c2ccccc2)o1	-16%[44.1 µM]
C#CCNC(=O)c1cc(-c2ccccc2OC)c2cccn2n1	21%
Cn1cnc(S(=O)(=O)N2CCC(Cc3nncn3-c3ccccc3)CC2)c1	-2%
CN(CC1(c2ccccc2)CC1(C)C)C(=O)c1cn(C/C=C/c2ccccc2)nn1 (configuration not stated)	-3%
C=CCCC(CN1CCCC1)Oc1ccc(-c2ccccc2)nn1 (configuration not stated)	11µM*
COc1ccc(CCNC(=O)c2ccc3c(c2)N(Cc2ccccc2F)C(=O)c2ccccc2S3(=O)=O)cc1OC	i
O=C1NC2(CCN(Cc3ccc(OC(F)(F)F)cc3)C2)COc2ccccc21 (configuration not stated)	9%
COc1ccccc1OCC(=O)Nc1nc2c(s1)CC(C)CC2 (configuration not stated)	86%
CN1C(=O)[C@H]2CN(Cc3c[nH]c4ccccc34)C[C@H]2C1=O	9%
COc1ccc(OC)c(CN2CCCn3nc(C)c(-c4cnccc4C)c32)c1	i
CN1C[C@@H](NC(=O)c2ccccn2)C[C@H]1c1nc(-c2ccc(Cl)cc2)no1	i
SMILES	Pf Dd2 inh
CSCC(=O)N[C@H]1CCN2C(=O)c3cc(-c4cccc(C)c4C)ccc3NC(=O)[C@H]12	i
c1ccc(CCc2noc(CN3CCCCC3CCn3cccn3)n2)cc1 (configuration not stated)	i
CC(C)(C)NC(=O)N1CCCOCCNC(=O)[C@@H]2CCC[C@@H]21	3%
Cn1cnnc1CC1CCN(C(=O)c2ccccc2F)CC1	-23%
COC(=O)CNC(=O)N1CCCCCCNC(=O)[C@@H]2C[C@@H](c3nc(-c4cccnc4)no3)C[C@@H]21	4%
Cc1nc(N2CCN(C(=O)Cc3ccc(Cl)cc3)CC2)cc(C(F)(F)F)n1	4µM*
CCNC(=O)NC[C@H]1O[C@H](Cc2cc(CN3CCOCC3)on2)CC[C@@H]1O	-10%[44.1 µM]
CCC(CC)C(=O)NC[C@@H]1C=C(C)[C@H](Cc2nc3ccccc3n2C)C[C@H]1C(C)C	11µM*
Cc1cc(=O)n(CC(=O)Nc2ccc(C)c(Cl)c2)c(N2CCOCC2)n1	i
CCCNC(=O)CC(c1ccc(OC)c(OC)c1)c1c[nH]c2c(CC)cccc12 (configuration not stated)	-11%
CCCn1cc2c3c(cccc31)CN(C(=O)c1ccc(OC)cc1)CC2	i
CCCNC(=O)C1CC(c2ccccc2F)=NO1 (configuration not stated)	4%
Cc1ccc(Nc2c(-c3cccnc3)nc3ccc(C)cn23)cc1	-12%
CC(=O)NCCC(=O)N1Cc2ccccc2CC2(CCN(CC3CCNC3)CC2)C1 (configuration not stated)	3%
COc1ccc(C)nc1-c1cnc2ccccc2c1	-5%
COc1ccc(CCC(=O)N2CCCN(C)c3ccccc32)cc1	-15%
Cc1ccc(NC(=O)C2CCCN(c3ncnc4onc(-c5ccc(F)cc5)c34)C2)c(Cl)c1 (configuration not stated)	-11%
O=C1NC2(Cc3ccccc31)CN(CC1CCNC1)C2 (configuration not stated)	18%[44.1 µM]
CC1(C(=O)O)CCN(S(=O)(=O)c2ccsc2)CC1	6%[44.1 µM]
CNC(=O)c1cc(-c2cccc(OC)c2OC)cc2c1OCCN2Cc1cccnc1	13µM*
O=C(O)c1cccc2c1CCN2C(=O)Nc1ccc(F)cc1	13%
Cc1ccc(F)cc1S(=O)(=O)N(C)CC1CCOCC1	14%
C=CCOc1cccc(-c2nnc(CCC(=O)NC(C)c3ccccc3)c(=O)[nH]2)c1 (configuration not stated)	i

Compound activity deposited in PubChem BioAssay by National Center for Advancing Translational Sciences (NCATS).
